Records with an inconclusive call do not appear. The source made the active and inactive calls. The calls were made as follows, unless noted: active = hit-call score of the fitted dose curve at least 0.9, where 1 is the maximum; inactive = score below 0.9.
Columns and labels:
[1] = read-out: succinate dehydrogenase complex iron sulfur subunit B (SDHB), SDHB (gene 6390); assay: LTEA_HepaRG_SDHB: Life Technologies and Expression Analysis (LTEA) Assay for succinate dehydrogenase complex iron sulfur subunit B (SDHB) using HepaRG (AID 2283528); conditions: mRNA level, 48 h; actives raise or lower the signal
Outline: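 HepaRG cells (~100,000/well, plated 48 h) exposed in duplicate for 48 h in serum-free induction medium to 8-point half-log series from 100 uM in 0.5% DMSO; mRNA by qRT-PCR normalised to ACTB, GAPDH, POLR2A; bidirectional fit versus DMSO.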

[2] = read-out: Signal transducer and activator of transcription 3 (Homo sapiens) (UniProt P40763); assay: LTEA_HepaRG_STAT3: Life Technologies and Expression Analysis (LTEA) Assay for Signal transducer and activator of transcription (STAT3) using HepaRG (AID 2283529); conditions: mRNA level, 48 h; actives raise or lower the signal
Outline: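 Differentiated HepaRG cells, serum-free induction medium, dosed 48 h in duplicate, 8 half-log concentrations from 100 uM in 0.5% DMSO. STAT3 mRNA by qRT-PCR, normalised to ACTB, GAPDH, POLR2A; bidirectional fit versus DMSO.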

[3] = read-out: solute carrier (SLCO1B1), SLCO1B1 (gene 10599); assay: LTEA_HepaRG_SLCO1B1: Life Technologies and Expression Analysis (LTEA) Assay for solute carrier (SLCO1B1) using HepaRG (AID 2283530); conditions: mRNA level, 48 h; actives raise or lower the signal
Outline: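 Differentiated human HepaRG cells, plated 48 h, switched to serum-free induction medium and exposed in duplicate for 48 h to 8 half-log concentrations (top 100 uM) in 0.5% DMSO. SLCO1B1 mRNA by TaqMan qRT-PCR, normalized to ACTB/GAPDH/POLR2A.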

[4] = read-out: sulfotransferase 2A1 (SULT2A1), SULT2A1 (gene 6822); assay: LTEA_HepaRG_SULT2A1: Life Technologies and Expression Analysis (LTEA) Assay for sulfotransferase 2A1 (SULT2A1) using HepaRG (AID 2283531); conditions: mRNA level, 48 h; actives raise or lower the signal
Outline: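 Differentiated human HepaRG cells in serum-free induction medium were exposed for 48 h to eight half-log concentrations (top 100 uM, 0.5% DMSO). SULT2A1 mRNA was measured by qRT-PCR, normalized to ACTB, GAPDH and POLR2A, and fitted bidirectionally against DMSO.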

[5] = read-out: Transforming Growth Factor (TGFA), TGFA (gene 7039); assay: LTEA_HepaRG_TGFA: Life Technologies and Expression Analysis (LTEA) Assay for Transforming Growth Factor (TGFA) using HepaRG (AID 2283532); conditions: mRNA level, 48 h; actives raise or lower the signal
Outline: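 Differentiated HepaRG cells exposed 48 hours in serum-free induction medium, 0.5% DMSO vehicle, 8-point half-log series from 100 uM, in duplicate. TGFA mRNA by TaqMan qRT-PCR, normalised to ACTB, GAPDH, POLR2A; bidirectional fit versus DMSO.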

[6] = read-out: Transforming Growth Factor (TGFB1), TGFB1 (gene 7040); assay: LTEA_HepaRG_TGFB1: Life Technologies and Expression Analysis (LTEA) Assay for Transforming Growth Factor (TGFB1) Transporter using HepaRG (AID 2283533); conditions: mRNA level, 48 h; actives raise or lower the signal
Outline: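 Differentiated human HepaRG cells in serum-free induction medium were exposed in duplicate for 48 h to eight concentrations (top 100 uM, half-log steps, 0.5% DMSO). TGFB1 mRNA was quantified by qRT-PCR, normalized to ACTB, GAPDH, POLR2A, and fitted bidirectionally against DMSO.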

TIMP1, TIMP1 (gene 7076) = assay: LTEA_HepaRG_TIMP1: Life Technologies and Expression Analysis (LTEA) Assay for TIMP1 using HepaRG (AID 2283534); conditions: mRNA level, 48 h; actives raise or lower the signal;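 also: TaqMan qRT-PCR signal normalized to ACTB GAPDH and POLR2A housekeeping genes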
Outline: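 Differentiated human HepaRG cells in serum-free induction medium were exposed 48 h to chemicals (8 half-log concentrations, top 100 uM, 0.5% DMSO). TIMP1 mRNA was quantified by TaqMan qRT-PCR, normalized to ACTB/GAPDH/POLR2A; bidirectional fit versus DMSO.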

[7] = read-out: Tumor necrosis factor receptor 1 (TNFRSF1A), TNFRSF1A (gene 7132); assay: LTEA_HepaRG_TNFRSF1A: Life Technologies and Expression Analysis (LTEA) Assay for Tumor necrosis factor receptor 1 (TNFRSF1A) using HepaRG (AID 2283535); conditions: mRNA level, 48 h; actives raise or lower the signal
Outline: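 Differentiated human HepaRG cells were exposed in duplicate for 48 h in serum-free induction medium to eight concentrations (top 100 uM, half-log steps, 0.5% DMSO). TNFRSF1A mRNA was quantified by qRT-PCR, normalized to ACTB, GAPDH and POLR2A, then fitted bidirectionally against DMSO.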

[8] = read-out: Thyroid Hormone Responsive (THRSP), THRSP (gene 7069); assay: LTEA_HepaRG_THRSP: Life Technologies and Expression Analysis (LTEA) Assay for Thyroid Hormone Responsive (THRSP) using HepaRG (AID 2283536); conditions: mRNA level, 48 h; actives raise or lower the signal
Outline: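 Differentiated HepaRG cells treated 48 h in serum-free induction medium with 8 half-log concentrations up to 100 uM (0.5% DMSO), duplicates. THRSP mRNA by TaqMan qRT-PCR normalised to ACTB, GAPDH, POLR2A; bidirectional fit versus DMSO.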

[9] = read-out: Cellular tumor antigen p53 (Homo sapiens) (UniProt P04637); assay: LTEA_HepaRG_TP53: Life Technologies and Expression Analysis (LTEA) Assay for Tumor Protein P53 (TP53) using HepaRG (AID 2283537); conditions: mRNA level, 48 h; actives raise or lower the signal
Outline: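 Differentiated HepaRG cells in serum-free induction medium exposed 48 h in duplicate to 8 half-log concentrations, top 100 uM, 0.5% DMSO. TP53 mRNA by TaqMan qRT-PCR (Fluidigm), normalized to ACTB, GAPDH, POLR2A; fitted bidirectionally versus DMSO.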

[10] = read-out: UDP glucuronosyltransferase (UGT1A1), UGT1A1 (gene 54658); assay: LTEA_HepaRG_UGT1A1: Life Technologies and Expression Analysis (LTEA) Assay for UDP glucuronosyltransferase (UGT1A1) using HepaRG (AID 2283538); conditions: mRNA level, 48 h; actives raise or lower the signal
Outline: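 Readout is UGT1A1 transcript level by qRT-PCR, normalized to three housekeeping genes, after 48 h chemical treatment of HepaRG cells. Concentrations ran from 100 uM down in half-log steps with 0.5% DMSO, and gain or loss relative to DMSO was fitted.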

[11] = read-out: UDP glucuronosyltransferase (UGT1A6), UGT1A6 (gene 54578); assay: LTEA_HepaRG_UGT1A6: Life Technologies and Expression Analysis (LTEA) Assay for UDP glucuronosyltransferase (UGT1A6) using HepaRG (AID 2283539); conditions: mRNA level, 48 h; actives raise or lower the signal
Outline: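 Human HepaRG cells were dosed for 48 h in serum-free induction medium with 0.5% DMSO vehicle, eight-point half-log series from 100 uM, in duplicate. UGT1A6 mRNA was measured by qRT-PCR, normalized to ACTB, GAPDH, POLR2A, and fitted bidirectionally against DMSO.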

[12] = LTEA_HepaRG_LDH_cytotoxicity: Cytotoxicity Assessment in the Life Technologies and Expression Analysis (LTEA) Assay (AID 2283563; active = hit-call score of the fitted dose curve at least 0.9, where 1 is the maximum;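 as to AC50: LDH activity released into spent culture medium as a marker of cell death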)
Outline: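 Differentiated human HepaRG cells, plated 48 h beforehand, were switched to serum-free induction medium and exposed for 48 h to eight half-log concentrations (top 100 uM) in 0.5% DMSO. LDH was measured in spent medium; activity was fitted relative to DMSO vehicle.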

[13] = ATG_XTT_Cytotoxicity: Cytotoxicity Assessment in the Attagene TRANS-FACTORIAL HepG2 Assay (AID 2283584; active = hit-call score of the fitted dose curve at least 0.9, where 1 is the maximum)
Outline: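 HepG2 human liver cells, transiently transfected with multiple GAL4-UAS reporter units, were dosed and read at 24 h by XTT as cell number. Loss of signal was fitted relative to DMSO negative control baseline.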

[14] = target: Cellular tumor antigen p53 (Homo sapiens) (UniProt P04637); assay: TOX21_p53_BLA_p2_ratio: Tox21 HCT-116 p53 Agonism Beta-lactamase Assay, Ratio, Phase 2 (AID 2283592; active = hit-call score of the fitted dose curve at least 0.9, where 1 is the maximum)
Sequence of Cellular tumor antigen p53 (Homo sapiens) (P04637 whole entry, looked up): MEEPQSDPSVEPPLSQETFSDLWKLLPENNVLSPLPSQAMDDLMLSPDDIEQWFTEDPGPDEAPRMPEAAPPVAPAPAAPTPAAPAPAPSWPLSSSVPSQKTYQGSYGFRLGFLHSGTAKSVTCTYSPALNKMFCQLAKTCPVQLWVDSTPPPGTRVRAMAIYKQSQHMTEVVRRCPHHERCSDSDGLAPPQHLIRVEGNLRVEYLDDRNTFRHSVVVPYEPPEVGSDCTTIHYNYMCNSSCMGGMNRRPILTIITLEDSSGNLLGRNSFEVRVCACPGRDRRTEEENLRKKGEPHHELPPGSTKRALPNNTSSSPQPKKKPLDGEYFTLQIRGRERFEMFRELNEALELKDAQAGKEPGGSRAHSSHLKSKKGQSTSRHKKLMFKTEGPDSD
Outline: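 HCT116 cells carrying a p53-responsive beta-lactamase reporter were plated, incubated 5 h at 37C, then dosed with compounds in DMSO (217-fold dilution) for 16 h. CCF4-AM substrate was added for 2 h at room temperature; the 460/530 nm emission ratio gave gain-of-signal activity relative to DMSO.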

[15] = TOX21_p53_BLA_p3_viability: Viability Assessment in the Tox21 HCT-116 p53 Agonism Beta-lactamase Assay, Phase 3 (AID 2283593; active = hit-call score of the fitted dose curve at least 0.9, where 1 is the maximum;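 also: cells exposed to compound for 16 h before reading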)
Outline: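 HCT116 cells, 4000/well, dosed 5 h after plating by pin transfer (217-fold dilution from DMSO stock) and incubated 16 h at 37C, 5% CO2. Viability read as ATP luminescence with CellTiter-Glo after 30 min at room temperature.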

[16] = target: Cellular tumor antigen p53 (Homo sapiens) (UniProt P04637); assay: TOX21_p53_BLA_p3_ratio: Tox21 HCT-116 p53 Agonism Beta-lactamase Assay, Ratio, Phase 3 (AID 2283596; active = hit-call score of the fitted dose curve at least 0.9, where 1 is the maximum)
Outline: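 HCT116 p53-bla cells (4000/well) given compound in DMSO (217-fold dilution) after 5 h, incubated 16 h at 37C. CCF4-AM substrate 2 h at room temperature; 460/530 nm emission ratio, gain fitted against DMSO.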

[17] = read-out: X-box binding protein 1 (XBP1), XBP1 (gene 7494); assay: LTEA_HepaRG_XBP1: Life Technologies and Expression Analysis (LTEA) Assay for X-box binding protein 1 (XBP1) using HepaRG (AID 2283540); conditions: mRNA level, 48 h; actives raise or lower the signal
Outline: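 Differentiated human HepaRG cells in serum-free induction medium were exposed in duplicate for 48 h to eight half-log concentrations up to 100 uM in 0.5% DMSO. XBP1 mRNA was quantified by qRT-PCR, normalised to ACTB, GAPDH and POLR2A, with bidirectional fitting against DMSO.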

Measured: AC50

Sequence of Signal transducer and activator of transcription 3 (Homo sapiens) (P40763 whole entry, looked up): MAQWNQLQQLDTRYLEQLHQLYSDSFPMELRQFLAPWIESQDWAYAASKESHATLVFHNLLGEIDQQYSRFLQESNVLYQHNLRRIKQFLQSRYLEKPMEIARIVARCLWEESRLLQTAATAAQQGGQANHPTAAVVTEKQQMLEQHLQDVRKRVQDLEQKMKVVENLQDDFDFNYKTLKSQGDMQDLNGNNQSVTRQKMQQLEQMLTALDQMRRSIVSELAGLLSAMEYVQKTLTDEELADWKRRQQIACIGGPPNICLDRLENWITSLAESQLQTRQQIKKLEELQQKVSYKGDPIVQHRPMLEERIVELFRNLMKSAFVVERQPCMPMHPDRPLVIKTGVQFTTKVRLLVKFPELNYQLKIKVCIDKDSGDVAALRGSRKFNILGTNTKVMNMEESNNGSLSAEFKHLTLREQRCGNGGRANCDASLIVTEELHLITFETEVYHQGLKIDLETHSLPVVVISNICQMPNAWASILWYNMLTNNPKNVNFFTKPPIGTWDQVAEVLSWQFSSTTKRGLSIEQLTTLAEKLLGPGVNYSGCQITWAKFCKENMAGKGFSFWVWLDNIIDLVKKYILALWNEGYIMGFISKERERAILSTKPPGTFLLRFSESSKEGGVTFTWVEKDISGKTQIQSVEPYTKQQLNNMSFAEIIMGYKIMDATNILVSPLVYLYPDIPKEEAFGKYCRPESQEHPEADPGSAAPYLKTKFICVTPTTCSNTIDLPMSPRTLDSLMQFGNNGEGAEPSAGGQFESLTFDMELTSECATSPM

CCCCCCCCCC[N+](C)(C)[O-]
not listed: [17]
inactive: all other assays above

O=C(N[C@@H](c1ccccc1)[C@@H]1CCCCN1)c1cccc(C(F)(F)F)c1Cl
inactive: [5] | TIMP1, TIMP1 (gene 7076) | [8] | [17]
active: [1] 91.4 µM | [2] 80.3 µM | [3] 37.1 µM | [4] 78.9 µM | [6] 82.3 µM | [7] 82.2 µM | [10] 57.7 µM | [11] 69.1 µM | [12] 43 µM
